Potency data for 40 molecules are collected here from PubChem BioAssay (NCATS).

Records with an inconclusive call do not appear. Entries that show only a call come without a potency. Calls of active or inactive are those of the source. Calls follow the shape of the dose curve; as a rule, active = well fitted curve in the direction sought with a large enough effect; inconclusive = small, poorly fitted or top-dose-only effect, or another doubt; inactive = no such curve, though single readings can be large or run the other way. Numbered stars: 1 amine (or outer) side, 2 acyl side, 3 side chain; on linkers, the order of the positions; unused ones are H or OH. Bridge positions count the residues as written; N and C are the ends. Square brackets hold non-standard residues; d marks the D form. Peptide text beside a SMILES is read from it. ξ: configuration not given here. Phe(3R-OH) = O=C([C@@H](N[*:1])[C@H](O[*:3])c1ccccc1)[*:2]; NMeTrp(4-OMe) = CN[C@@H](Cc1c[nH]c2cccc(OC)c12)C(=O)O; ξThr(3R)(O-yl) = C[C@@H](O[*:3])C(N[*:1])C(=O)[*:2]; NMeThr(3ξ) = CN[C@H](C(=O)O)C(C)O; NMeL = CN[C@@H](CC(C)C)C(=O)O; NMeV = CN[C@H](C(=O)O)C(C)C; ξIle = CC[C@H](C)C(N)C(=O)O; ξV = CC(C)C(N)C(=O)O

The assay is described as follows: qHTS for activators of dead-cell proteases activity screened against the NCATS CANVASS Library (AID 1347392).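 Also: luminescence from protease leaking out of membrane-damaged cells cleaving impermeant substrate; rising signal means more cytotoxicity.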 The following applies: HepG2 cytotoxicity, dead-cell protease luminescence, 5 h; series mostly up to 46.1 µM. An excerpt:
Natural products and their derivatives continue to be wellsprings of nascent therapeutic potential. However, many laboratories have limited resources for biological evaluation, leaving their previously isolated or synthesized compounds largely or completely untested. To address this issue, the Canvass library of natural products was assembled (https://tripod.nih.gov/canvass), in collaboration with academic and industry researchers, for quantitative high-throughput screening (qHTS) across a diverse set of cell-based and biochemical assays. The pure (>85% purity by liquid chromatography/mass spectrometry [LC/MS]) Canvass library of 346 natural products were submitted by 45 academic laboratories and companies around the world. We collected pure natural products to circumvent deconvolution and structure elucidation due to time and resource limitations. The library was formatted into 1536-well plates and evaluated in 50 qHTS (in an 11-pnt concentration series) bioassays with broad scope of disease-relevant mechanisms. The resulting data set from 50 different assays was then systematically analyzed to identify overall trends and specific natural products with interesting biological activities. Reported herein are the results of each individual qHTS and their corresponding assay protocol. This cytotoxicity assay measures dead-cell protease activity (proteases are released from cells that have lost membrane integrity). A luminogenic cell-impermeant peptide substrate (AAF-aminoluciferin) is used to measure dead-cell protease activity. The amount of luminescence directly correlates with the percentage of cells undergoing cytotoxic stress. National Center for Advancing Translational Sciences (NCATS), Rockville, MD National Institute of Health (NIH), Bethesda, Maryland
Protease-screen assay protocol: 1. In a white-solid bottom 1536-well plate, 5 uL of HepG2 cell suspension was dispensed using a Multidrop Combi (Thermo Fisher Scientific) at a final concentration of 2000 cells / well. 2. The assay plates were incubated for 18 hours at 37C, 5% CO2 to acclimate and attach. 3. […] of compounds (in DMSO; columns 5-48), vehicle control DMSO, and positive control were pin transferred into the assay plates using the Kalypsis pin tool (Wako USA) equipped with a 1536-well pin heads. This yields a final CANVASS compound concentration of 0.4 nM - 95 uM. 4. The assay plates were incubated for 5 hours at 37C, 5% CO2. 5. After compound treatment, 5 uL per well of CytoTox-Glo (Promega) reagent was added using the BioRAPTR dispenser. 6. The assay plates were incubated for 15 min at room temperature. 7. The luminescence readout was obtained using the ViewLux plate reader (PerkinElmer) using a clear emission filter, 2x binning, 1 sec exposure settings.
With `CO[C@@H]1C[C@@H](C[C@H]2CC[C@H](C)[C@H]([C@@H](C)C(=O)O)O2)O[C@]2(O[C@](C)([C@H]3CC[C@@](C)([C@@H]4O[C@@H]([C@H]5O[C@](C)(O)[C@H](C)C[C@@H]5C)C[C@@H]4C)O3)C[C@H]2C)[C@@H]1C`, the Potency result is “inactive”.

For the molecule `C/C=C/C=C/C1(O)C2C=C3C(=O)CC45C(=O)C(O)=C(C)C(=O)C4C1C1(C(=O)C(O)=C(C)C(=O)C351)C2C` (stereo not given), the Potency entry is “inactive”.

Regarding `C[C@@H]1O[C@@H](Oc2c(-c3ccc(O)cc3)oc3cc(O)cc(O)c3c2=O)[C@H](O)[C@H](O)[C@H]1O`, the Potency entry is “inactive”.

On to `CC1(C)CCC[C@]2(C)[C@@H]1CC[C@@]13C[C@@H](CC[C@H]12)C(C)(O)C3` (stereo not given in full), for which the Potency result was “inactive”.

As to `C=C1C[C@@]23C=CC(=O)[C@@](C)(CCC(=O)Nc4c(O)ccc(C(=O)O)c4O)C2C[C@@H]1CC3` (stereo not given in full), the Potency entry was “inactive”.

Take `CC(=O)O[C@H]1CC[C@@]2(C)C(CC[C@]3(C)C2CC=C2C4CC(C)(C)CC[C@]4(C)CC[C@]23C)C1(C)C` (stereo not given in full): the Potency entry was “inactive”.

Take `C[C@@]12CCC[C@@](C)(C(=O)O)[C@H]1C[C@@H](O)[C@]13C[C@H]4C[C@H](O[C@@]4(C)C1)[C@@H]23`: the Potency result was “inactive”.

For `COc1ccc(CCCc2cc(O)c(OC)c(O)c2)c(O)c1O`, the Potency entry was “inactive”.

Regarding `Oc1ccc([C@H]2Oc3ccc(/C=C/c4cc(O)cc(O)c4)cc3C2c2cc(O)cc(O)c2)cc1` (stereo not given in full), the Potency entry is “inactive”.

In the case of `COc1ccc2cc(NC(=O)C3=NO[C@H]4[C@H](O)C=C[C@@H](Cl)[C@@]4(O)C3)c(=O)oc2c1OC`, the Potency entry was “inactive”.

`CC1(C)[C@H](Br)CC[C@]23C[C@]4(C)C(=O)CC12C[C@H]34`: the Potency result was “inactive”.

In the case of `O=C(O)Cc1c[nH]c2ccccc12`, the Potency entry was “inactive”.

Take `C[C@@H](CCC[C@]1(C)C(=O)C=C[C@]23C[C@H]4C[C@H](O[C@@]4(C)C2)C31)C(=O)N[C@@H](CO)C(=O)O` (stereo not given in full): the Potency result was “inactive”.

On to `C/C=C1/CC[C@@H]2c3[nH]c4ccccc4c3CCN2C1`, for which the Potency entry is “inactive”.

`C[C@@]12CCC[C@@](C)(C(=O)O)[C@H]1CC[C@]13C[C@H]4C[C@H](O[C@@]4(C)C1)[C@H]32`: the Potency result was “inactive”.

Consider `O=c1cc(-c2ccc(O)c(O[C@@H]3O[C@H](CO)[C@@H](O)[C@H](O)[C@H]3O)c2)oc2cc(O[C@@H]3O[C@H](CO)[C@@H](O)[C@H](O)[C@H]3O)cc(O)c12`, for which the Potency result was “inactive”.

Turning to `O=C(O)[C@@]12CO[C@@]3(O)C4CCN(CC[C@H]31)[C@H]4c1c2[nH]c2ccccc12`, the Potency entry was “inactive”.

For the molecule `CCCCCC[C@H](CCCCC[C@@H](O)C(N)=O)OC(=O)[C@@H]1CC=CN1C(=O)c1ccccc1O`, the Potency result was “inactive”.

As for `O=C(O)CC1OC(=O)c2c(O)cccc21` (stereo not given), the Potency entry is “inactive”.

On to `C/C(=C\[C@H](C)C(=O)CCCC1CC(=O)NC(=O)C1)[C@@H]1OC(=O)/C=C/CC/C=C/C[C@@H](O)[C@@H]1C`, for which the Potency result was “inactive”.

`CC(O)/C=C/C1(O)C(C)(C)CC(O)CC1(C)O` (stereo not given): the Potency result was “inactive”.

Consider `C[C@@H]1O[C@@H](O[C@@H]2[C@@H](O)[C@H](O[C@@H]3[C@@H](O)[C@@H](O)C(O[C@H]4[C@H](OC(=O)[C@]56CCC(C)(C)C[C@H]5C5=CCC7[C@@]8(C)C[C@H](O)[C@H](O[C@@H]9C[C@H](CO)[C@@H](O)[C@H](O)[C@H]9O)[C@@](C)(CO)C8[C@H](O)C[C@@]7(C)[C@]5(C)CC6)OC[C@H](O)[C@@H]4O)O[C@H]3C)OC[C@H]2O)[C@H](O)[C@H](O)[C@H]1O` (stereo not given in full), for which the Potency result was “inactive”.

In the case of `O=C(O)[C@@]12COC3(O)C1CCN1CC[C@H]3[C@@H]1c1c2[nH]c2ccccc12`, the Potency entry was “inactive”.

`CNc1ccc(Cl)cc1C(=O)OC[C@]1(C)[C@H]2CC[C@]3(C)[C@@H](C[C@@H](OC)[C@H](C)[C@H]3C3=C(O)C(=O)OC3O)[C@]2(C)CC[C@H]1O` (stereo not given in full): the Potency result was “inactive”.

Turning to `C[C@@H]1O[C@H](c2c(O)cc(O)c3c(=O)cc(-c4ccc(O)cc4)oc23)[C@H](O)[C@H](O)[C@H]1O`, the Potency result was “inactive”.

For `CC12C[C@]3(O)O[C@@H](O1)[C@]1(COC(=O)c4ccccc4)[C@@H]3CC21OC1OC(CO)C(O)C(O)C1O` (stereo not given in full), the Potency result is “inactive”.

In the case of `COC1C(O)C(OC(N)=O)C(Oc2ccc3c(O)c(NC(=O)c4ccc(O)c(CC=C(C)C)c4)c(=O)oc3c2C)OC1(C)C` (stereo not given), the Potency entry is “inactive”.

`C=C[C@@]1(C)CC[C@@H]([C@H](C)C(=O)/C=C/C(C)C)O1`: the Potency result is “inactive”.

Take `CO[C@H]1/C=C/CC[C@@H](S[C@@H]2O[C@H](CO)[C@@H](O)[C@H](O)[C@H]2O)CC(=O)O[C@@H](/C(C)=C/[C@H](C)C(=O)CCCC2CC(=O)NC(=O)C2)[C@@H](C)[C@@H]1O`: the Potency entry was “inactive”.

As for `CC(C)(Br)[C@@H](Cl)C[C@H](Br)[C@](C)(Cl)/C=C/Br`, the Potency result was “inactive”.

For the molecule `C=C1C[C@@]23C=CC(=O)[C@@](C)(CCCC(C)C(=O)O)[C@@H]2C[C@@H]1CC3` (stereo not given in full), the Potency entry is “inactive”.

Take `C/C1=C\CC(=O)/C=C/C=C\c2csc(n2)[C@@H](C)NC(=O)C[C@@](S)([C@@H](C)C(=O)O)CC1`: the Potency result was “inactive”.

For `CC[C@@H]1C[C@@]2(CC)OC(=O)[C@@]3(CC)OC(=O)[C@@H]1[C@@H]23`, the Potency result was “inactive”.

As for `CC(C)=CCC[C@@H](C)[C@@H]1CC[C@@]2(C)C[C@H]3C(C)=CC(=O)[C@@H]3/C(C=O)=C\C[C@H]12`, the Potency result is “inactive”.

In the case of `COc1c(O)cc2oc(-c3ccccc3)cc(=O)c2c1O`, the Potency result was “inactive”.

For `O=Cc1ccc2n1C[C@@]1(C[C@H](O)[C@H](O)CO1)OC2`, the Potency result is “inactive”.

Take `CC1C(=O)C23CCC1C[C@]21O[C@@H]2C(C)(C)C=CC(=O)[C@@]23COC1=O` (stereo not given in full): the Potency result is “inactive”.

Regarding `C=C1C(=O)C[C@H]2C[C@@H]1[C@]2(C)CCC=C(C)C`, the Potency entry is “inactive”.

Regarding `CC1=CC[C@@]2(C[C@@H]1O)[C@@H](C(=O)O)CC[C@H]2C(C)C`, the Potency entry was “inactive”.

For the molecule `CC[C@H](C)C(NC(=O)[C@@H](NC)C(C)C)C(=O)NC1C(=O)N(C)[C@@H](C(C)O)C(=O)N[C@@H](C(C)C)C(=O)N(C)[C@@H](CC(C)C)C(=O)NC(C(C)C)C(=O)N(C)[C@@H](C(C)C)C(=O)N(C)[C@@H](Cc2c[nH]c3cccc(OC)c23)C(=O)N[C@@H](C(C)C)C(=O)N[C@@H]([C@H](O)c2ccccc2)C(=O)N[C@@H](C(C)C)C(=O)O[C@@H]1C` (stereo partly drawn) (H-[NMeV][ξIle][ξThr(3R)(O-yl)][NMeThr(3ξ)]V[NMeL][ξV][NMeV][NMeTrp(4-OMe)]V[Phe(3R-OH)]V; ester 3-C), the Potency entry was “inactive”.
